# Experimental data published in the supplement of paper PMC13380429.
# Assays:
# [1] = test system: Vero E6 infected with SARS-CoV-2; test: inhibition of SARS-CoV-2 cytopathic effect; higher = more antiviral protection, active = above 15; conditions: 48 h
# [2] = test system: Vero E6 infected with SARS-CoV-2; test: morphology score (similarity to uninfected cells); higher = more like uninfected cells; conditions: 24 h
# [3] = test system: Vero E6 infected with SARS-CoV-2; test: SARS-CoV-2 infection rate relative to infected DMSO; higher = more infection, active = 60 or less; conditions: 24 h
Structure (SMILES),inhibition of SARS-CoV-2 cytopathic effect ([1]; 1 nM),inhibition of SARS-CoV-2 cytopathic effect ([1]; 8.33 nM),inhibition of SARS-CoV-2 cytopathic effect ([1]; 100 nM),inhibition of SARS-CoV-2 cytopathic effect ([1]; 833.33 nM),inhibition of SARS-CoV-2 cytopathic effect ([1]; 10000 nM),morphology score [2],SARS-CoV-2 infection rate [3]
NNC(=O)CN1C(=O)CN=C(c2ccccc2)c2cc(Br)ccc21 [gidazepam],0.8% (inactive),2.74% (inactive),1.83% (inactive),2.01% (inactive),3.71% (inactive),–,–
O=C(c1ccc(F)cc1)C1CCN(CCn2c(=S)[nH]c3ccccc3c2=O)CC1 [altanserin],-0.65% (inactive),0.82% (inactive),0.34% (inactive),2.37% (inactive),1% (inactive),–,–
Cc1cc(C)cc(NC(=O)Cc2ccc(OC(C)(C)C(=O)O)cc2)c1 [efaproxiral],-0.22% (inactive),-2.52% (inactive),1.44% (inactive),1.37% (inactive),-1.51% (inactive),–,–
CCCCCCCCCCCCCCCCCC(=O)OCC(O)CO (stereo not given) [monostearin],3.45% (inactive),0.27% (inactive),0.45% (inactive),0.48% (inactive),-0.08% (inactive),–,–
CNC(=O)CN1CCC(Oc2cc3c(Nc4cccc(Cl)c4F)ncnc3cc2OC)CC1 (0.833333 µM),–,–,–,–,–,-0.193,107% (inactive)
CC(C)(O)c1ccccc1CC[C@@H](SCC1(CC(=O)O)CC1)c1cccc(/C=C/c2ccc3ccc(Cl)cc3n2)c1 [montelukast],0.18% (inactive),0.4% (inactive),-0.23% (inactive),-0.66% (inactive),-4.23% (inactive),–,–
COCC1=C(C(=O)O)N2C(=O)[C@@H](NC(=O)/C(=N\OC)c3csc(N)n3)[C@H]2SC1 [cefpodoxime] (10 µM),–,–,–,–,–,0.105,104% (inactive)
O=C(CCBr)N1CCN(C(=O)CCBr)CC1 [pipobroman] (10 µM),–,–,–,–,–,0.23,98.5% (inactive)
CN1CCC[C@@H]1CCSc1ccc(O)cc1,0.25% (inactive),0.01% (inactive),0.07% (inactive),-1.07% (inactive),-3.04% (inactive),–,–
O=P(O)(O)C(O)(Cc1cnc2ccccn12)P(=O)(O)O [minodronic-acid] (10 µM),–,–,–,–,–,-0.0261,108% (inactive)
O=C(O)[C@H]1CC[C@H](c2cc3cccnc3c(-c3cccc(F)c3)n2)CC1,-3.3% (inactive),-2.36% (inactive),-0.1% (inactive),0.23% (inactive),1.21% (inactive),–,–
CC(C)(Oc1ccc(Cl)cc1)C(=O)N1CSCC1C(=O)O (stereo not given) [timofibrate],1.85% (inactive),4.22% (inactive),2.73% (inactive),-9.25% (inactive),3.42% (inactive),–,–
COCCCOc1ccnc(C[S+]([O-])c2nc3ccccc3[nH]2)c1C (stereo not given) [rabeprazole],-0.56% (inactive),-0.31% (inactive),2.14% (inactive),–,–,–,–
COc1ccccc1C1(O)CCN(CCCn2c3ccccc3c3ccccc32)CC1,0.73% (inactive),1.45% (inactive),2.5% (inactive),1.69% (inactive),42.4% (active),–,–
Nc1sc2c(c1C(=O)c1ccc(Cl)cc1)CCCC2,-0.5% (inactive),3.31% (inactive),0.38% (inactive),–,–,–,–
CC(=O)OCC(=O)[C@@]1(OC(C)=O)[C@@H](C)C[C@H]2[C@@H]3C[C@H](F)C4=CC(=O)C=C[C@]4(C)[C@@]3(F)[C@@H](O)C[C@@]21C [diflorasone-diacetate] (10 µM),–,–,–,–,–,0.0652,113% (inactive)
CCCNC(=O)NS(=O)(=O)c1ccc(Cl)cc1 [chlorpropamide] (10 µM),–,–,–,–,–,0.266,79.5% (inactive)
COc1ccc(-c2cc(=O)c3c(OC)c(OC)c(OC)c(OC)c3o2)cc1 [tangeritin],2.13% (inactive),0.56% (inactive),-0.23% (inactive),0.3% (inactive),-0.52% (inactive),–,–
O=C(NS(=O)(=O)c1ccc(Br)s1)c1ccc(Cl)cc1Cl [tasisulam] (10 µM),–,–,–,–,–,0.161,109% (inactive)
N#Cc1ccc(C2CCCc3cncn32)cc1 (stereo not given) [fadrozole] (10 µM),–,–,–,–,–,0.114,102% (inactive)
CCc1cc(C(C)=O)c(O)cc1OCCCCCC(C)(C)c1nn[nH]n1,-2.28% (inactive),0.23% (inactive),0.43% (inactive),–,–,–,–
CCn1cc(C(=O)O)c(=O)c2ccc(C)nc21 [nalidixic-acid],0.83% (inactive),1.11% (inactive),0.89% (inactive),0.77% (inactive),-0.57% (inactive),–,–
CO[C@@H]1[C@H](N(C)C(=O)c2ccccc2)C[C@H]2O[C@]1(C)n1c3ccccc3c3c4c(c5c6ccccc6n2c5c31)C(=O)NC4 [midostaurin],-10.1% (inactive),-8.56% (inactive),-8.88% (inactive),-23.9% (inactive),-31.5% (inactive),–,–
CC1(C)C(=O)N(c2ccc(C#N)c(C(F)(F)F)c2)C(=O)N1CCCCO,2.69% (inactive),0.32% (inactive),4.71% (inactive),0.45% (inactive),1.21% (inactive),–,–
